Screening results (PubChem)
esBAF inh – blocks esBAF chromatin remodeling in mouse ES cells | Bmi1-luciferase knock-in reporter, 24 h; 100% = twice the neutral-well signal | reporter increase, % at 12.5 µM | hit rate 2% among 350,000; in the data active means activation above about 40%;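 further: a rise in the Bmi1 reporter signal indicates esBAF inhibition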
Wnt act – Wnt/beta-catenin pathway activation; Wnt/beta-catenin reporter cell assay, activator, plate reader; activation, % at 9.35 µM; AID 743398; hit rate 1.2% among 300,000; in the data active means activation above about 30%, passing the limit was not always enough
MITF TRPM1 HTS – increases MITF-driven TRPM1 promoter luciferase signal; SK-MEL-5 TRPM1-promoter luciferase, 24 h; % of positive control, neutral wells = 0; activation, % at 12.5 µM; hit rate 0.75% among 300,000; AID 588334;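 active means mean activation of at least 80% with every replicate also reaching 80%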
HSF-1 act – increases HSF-1 driven luciferase reporter signal. NIH3T3-HGL HSF-1 luciferase reporter, MG132, 8 h; 100% = twice DMSO control signal. hit rate 1.7% among 300,000. activation, % at 9 µM;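 active means mean replicate activation of at least 50% with a set share of replicates each reaching 50%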
SMARCA2 act – increases SMARCA2 function in MMTV reporter cells. hit rate 1% among 370,000. AID 652017. MG213 cells, MMTV-luciferase reporter, dexamethasone, overnight. activation, % at 9.1 µM; in the data active means activation above about 7.8%
HSF1 inhib – HSF1 inhibition; NIH3T3-HGL HSE-luciferase, MG132-induced, luminescence 8 h; active compounds read low; activity change, negative = inhibition, % at 7.5 µM (by protocol); hit rate 0.77% among 300,000; AID 2098;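 active means more than half of replicate wells show activity change below -50%, luminescence cut by over half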;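 further: luciferase reports HSF-1 transcriptional activity via heat shock element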
Numbers stand for hits; - = inactive; ? = inconclusive; . = no result given. A selection: hits, their analogues and other compounds. The true share with any hit is near 4.3%.

SMILES	esBAF inh	Wnt act	MITF TRPM1 HTS	HSF-1 act	SMARCA2 act	HSF1 inhib
CNC[C@@H]1Oc2ccc(NC(=O)Cn3cnnn3)cc2CC(=O)N([C@H](C)CO)C[C@@H]1C	-	.	.	.	.	.
O=C(CCN1CCCCC1)N[C@H]1CC[C@@H](CCNS(=O)(=O)c2ccccc2)O[C@H]1CO	-	.	.	.	.	.
CCOC(=O)c1c(NC(=O)CSc2ncnc3ccccc23)sc(C(C)=O)c1C	.	-	-	78.2	-	-
COc1ccc(Nc2nc(NCc3ccco3)nc(N)c2[N+](=O)[O-])cc1	.	-	.	66	-	-
CCOC(=O)c1c(C)[nH]c(C(=O)OCc2ccc(F)cc2)c1C	49	-	-	?	-	-
CCOC(=O)Cn1c(C(=O)OCC)cc2sccc21	-	.	-	-	-	-
CCCCn1cnc2c(oc3ccccc32)c1=O	?	-	99	-	-	-
COc1ccc(NC(=O)N[C@@H]2CC[C@@H](CCn3cc(-c4ccccc4)nn3)O[C@H]2CO)cc1	-	.	.	.	.	.
COc1cc(C=C(c2nc3ccccc3s2)c2nc3ccccc3s2)ccc1O	-	.	-	-	-	-
Nc1ccn(Cc2ccccc2)n1	.	-	-	-	-	-
Cc1nn(-c2ccccc2)c(N)c1N=Nc1ccc(Cl)cc1	80	-	-	-	-	-
O=C(CN1CCOCC1)N[C@@H]1CC[C@H](CCNC(=O)C2CCC2)O[C@H]1CO	-	.	.	.	.	.
C[C@@H]1CCCCO[C@H](CN(C)C(=O)Cc2ccccc2)[C@H](C)CN([C@H](C)CO)C(=O)c2cc(NC(=O)c3ccncc3)ccc2O1	-	.	.	.	.	.
O=C(c1ccco1)N1CCN(C(=O)N2CCOCC2)CC1	-	.	-	71	-	-
CO[C@@H]1CN(C)C(=O)c2cc(NC(=O)C3CC3)ccc2OC[C@H](C)N(CC2CCOCC2)C[C@@H]1C	-	.	.	.	.	.
CCC(C)NC(=O)CC(c1ccc(OC)cc1)n1cccc1 (stereo not given)	-	.	-	-	-	-
CCOc1ccc(/C=N/NC(=O)c2ccc(Cn3cc(Br)cn3)o2)cc1	.	-	-	-	-	-
C[C@H](CO)N1C[C@H](C)[C@@H](CN(C)C(=O)C2CCOCC2)Oc2ncc(C3=CCCCC3)cc2C1=O	-	.	.	.	.	.
C[C@@H]1CN([C@@H](C)CO)C(=O)c2cc(N(C)C)ccc2O[C@@H]1CN(C)C(=O)Nc1cccc2ccccc12	-	.	.	.	.	.
Cc1ccc2[nH]c3c(c2c1)CNCC3	-	-	-	-	-	-
COCc1cn(CC[C@H]2CC[C@H](NC(=O)Nc3ccccc3)[C@H](CO)O2)nn1	-	.	.	.	.	.
C[C@@H]1CCCCO[C@H](CN(C)S(C)(=O)=O)[C@@H](C)CN([C@@H](C)CO)C(=O)c2cc(NC(=O)Nc3cccc4ccccc34)ccc2O1	-	.	.	.	.	.
C=C(C)C1CC=C(C)C(=NNC(=O)c2ccncc2)C1 (stereo not given)	-	-	-	.	-	.
CO[C@@H]1CN(C)C(=O)c2ccc(NC(=O)C3CC3)cc2OC[C@H](C)N(C(=O)c2cnccn2)C[C@@H]1C	-	.	.	.	.	.
CC(C)(C)N(Cc1ccccc1)C(=O)CN1C(=O)c2ccccc2C1=O	46	-	-	-	-	-
SMILES	esBAF inh	Wnt act	MITF TRPM1 HTS	HSF-1 act	SMARCA2 act	HSF1 inhib
C(=Cc1c[nH]c2ccccc12)c1nccc2ccccc12	-	42	-	.	-	.
Cn1cnc2cc(NCc3ccccc3Cl)ccc21	51	-	?	-	-	-
CCCNC(=O)Nc1ccc2c(c1)C(=O)N(C)C[C@H](OC)[C@@H](C)CN(CC1CCCC1)[C@H](C)CO2	-	.	.	.	.	.
O=C(CC(=O)c1ccccc1O)c1ccc(F)cc1	.	.	.	75.2	-	-
c1ccc(-c2cnc(-c3ccccc3)nn2)cc1	-	-	-	-	7.9	-
O=C(NCc1ccccc1C(F)(F)F)c1cccc2c1C(=O)c1ccc(N3CCOCC3)cc1S2(=O)=O	-	-	-	.	-	.
C[C@H]1CN([C@@H](C)CO)C(=O)c2cc(C#CC3CC3)cnc2O[C@H]1CN(C)C(=O)Nc1ccccc1	-	.	.	.	.	.
Cc1cnc(NC(=O)CCNC(=O)c2ccccc2Cl)s1	-	46	-	-	-	-
